Measured values reported in PubChem BioAssay.
Activity calls are given as the source filed them. Unless noted, no rule for the calls is given here.

Legend:
[1] = tested on: Wnt5a (protein binding on small-molecule microarray); experiment: small molecules binding Wnt5a protein – biophysical, small-molecule microarray, 635/667 nm fluorescence, primary screen (AID 1142); details: 635 nm fluorescence, higher = more signal;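 also: fluorescence read at 667 nm with signal to noise per printed feature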
[2] = ATP-based viability of Huh7 replicon cells – cell-based, CellTiter-Glo luminescence, basal, 48 h, cytotoxicity control for HCV replication inhibitor project, primary screen (AID 1143); details: higher = more signal, called active from +8 up or from −8 down;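 also: Huh7 hepatoma cells carrying a hepatitis C replication reporter with no stimulus; test concentration not given here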
[3] = Pseudomonas biofilm growth suppression – PAO1 strain, BacTiter-Glo luminescence, LB-PBS, primary screen (AID 1144); details: P. aeruginosa PAO1 biofilm, 12 h, higher = more signal
[4] = basal CRE-LacZ reporter activity in PC12 – cell-based, unstimulated, primary screen (AID 1145); details: no forskolin, luminescence, 4.5 h, higher = more signal, called active from +8 up or from −8 down
[5] = forskolin-driven CRE-LacZ activity in PC12 – cell-based, CRE-LacZ reporter, forskolin-stimulated, primary screen (AID 1146); details: luminescence, 4.5 h, higher = more signal, called active from +8 up or from −8 down;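 also: PC12 cells with 6xCRE LacZ reporter stimulated by forskolin 10 µM; beta-galactosidase reporter signal reflecting CREB driven transcription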
[6] = target: Streptavidin (Streptomyces avidinii) (UniProt P22629); experiment: compounds binding control protein streptavidin – biophysical, small-molecule microarray, 635/667 nm fluorescence, artefact control for SMM compound annotation, primary screen (AID 1147); details: higher = more signal;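 also: signal reflects streptavidin binding to arrayed compounds as a control protein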
Chain of Streptavidin (Streptomyces avidinii) (P22629 whole entry, looked up): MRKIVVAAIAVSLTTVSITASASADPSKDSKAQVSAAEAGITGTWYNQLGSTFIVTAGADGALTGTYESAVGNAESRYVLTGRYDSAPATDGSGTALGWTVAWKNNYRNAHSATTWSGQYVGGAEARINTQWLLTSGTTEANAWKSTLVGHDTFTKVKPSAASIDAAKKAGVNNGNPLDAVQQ

[7] = probe aInhba binding on compound microarray – biochemical, small-molecule microarray, 635/667 nm fluorescence, primary screen (AID 1148); details: higher = more signal;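 also: score merges 667nm spot fluorescence with signal-to-noise for antibody binding to printed compounds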
Torsin-1A (Homo sapiens) [8] = target: Torsin-1A (Homo sapiens) (UniProt O14656); experiment: TOR1A wild-type binding on microarray – cell lysate, small-molecule microarray, lysate, 635/667 nm, primary screen (AID 1149); details: COS7 hTOR1A-WT lysate, 635 nm fluorescence, higher = more signal
Chain of Torsin-1A (Homo sapiens) (O14656 whole entry, looked up): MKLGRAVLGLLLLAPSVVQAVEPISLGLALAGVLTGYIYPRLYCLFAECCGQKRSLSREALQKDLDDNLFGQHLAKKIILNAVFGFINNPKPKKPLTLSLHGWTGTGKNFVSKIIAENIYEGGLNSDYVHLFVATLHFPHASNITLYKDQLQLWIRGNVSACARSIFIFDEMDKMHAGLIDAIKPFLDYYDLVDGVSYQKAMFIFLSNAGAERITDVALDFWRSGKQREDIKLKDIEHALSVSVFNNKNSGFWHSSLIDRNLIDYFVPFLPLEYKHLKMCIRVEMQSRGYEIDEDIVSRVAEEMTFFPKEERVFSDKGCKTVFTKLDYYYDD

Torsin-1A (Homo sapiens) [9] = target: Torsin-1A (Homo sapiens) (UniProt O14656); experiment: torsin A mutant lysate binding on microarrays – cell lysate, small-molecule microarray, COS7 lysate, 635/667 nm fluorescence, primary screen (AID 1150); details: COS7 hTOR1A mutant lysate, 635 nm fluorescence, higher = more signal;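 also: score pools 667 nm emission and signal to noise measuring lysate protein binding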
[10] = tested on: Sonic hedgehog protein (Shh); experiment: Sonic hedgehog microarray binding compounds – biochemical, small-molecule microarray, 635/667 nm fluorescence, primary screen (AID 1151); details: 635 nm fluorescence, higher = more signal;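 also: Shh protein binding to compounds spotted on small-molecule microarray slides; score combines spot fluorescence intensity with signal-to-noise across triplicate slides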
[11] = optical density shifts of acrAB sulA E. coli – strain DRC41, OD650, 48 h, E. coli filamentation inducer project, primary screen (AID 1152); details: higher = more signal, called active from +8 up or from −8 down;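 also: E. coli MC1000 strain DRC41 lacking acrAB efflux pump and sulA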
[12] = probe aLefty1 binding on compound microarray – biochemical, small-molecule microarray, 635/667 nm fluorescence, primary screen (AID 1153); details: higher = more signal;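 also: score merges spot fluorescence with signal-to-noise ratio from the scanned slide images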
[13] = plasmodial surface anion channel blockers, osmotic lysis – cell-based, P. falciparum Indochina, OD700, 1 h, primary screen (AID 1154); details: P. falciparum Indochina infected RBC osmotic lysis, higher = more signal, called active from +8 up or from −8 down
[14] = plasmodial surface anion channel blockers, osmotic lysis – cell-based, P. falciparum Indochina, OD700, 2 h, primary screen (AID 1155);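 also: lysis reports solute entry through the parasite surface anion channel PSAC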; details: P. falciparum Indochina infected erythrocytes, higher = more signal, called active from +8 up or from −8 down
[15] = changes in parasitized red cell lysis, either direction – P. falciparum Indochina, OD700, 3 h, PSAC antagonist project, primary screen (AID 1156); details: P. falciparum-infected erythrocytes, osmotic lysis, higher = more signal, called active from +8 up or from −8 down
[16] = plasmodial surface anion channel blockers, osmotic lysis – cell-based, P. falciparum Indochina, OD700, 18 h, primary screen (AID 1157); details: P. falciparum Indochina infected erythrocytes, osmotic lysis OD700, 18 h; higher = more signal, called active from +8 up or from −8 down
[17] = S6 kinase pathway phospho-S6 level changes – cell-based, A549, cytoblot, luminescence, serum-stimulated, primary screen (AID 1158); details: 5 h, higher = more signal;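 also: serum-stimulated A549 lung adenocarcinoma cells; signal is phosphorylated S6 detected by cytoblot immunostaining with HRP secondary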
[18] = target: NADPH oxidase 2 (Homo sapiens) (UniProt P04839); experiment: compounds shifting NOX2 Amplex Red fluorescence – cell-based, HEK293-NOX2, PMA-stimulated, NOX inhibitor project, primary screen (AID 1159); details: 45 min, higher = more signal, called active from +8 up or from −8 down; also: test concentration not given here
Chain of NADPH oxidase 2 (Homo sapiens) (P04839 whole entry, looked up): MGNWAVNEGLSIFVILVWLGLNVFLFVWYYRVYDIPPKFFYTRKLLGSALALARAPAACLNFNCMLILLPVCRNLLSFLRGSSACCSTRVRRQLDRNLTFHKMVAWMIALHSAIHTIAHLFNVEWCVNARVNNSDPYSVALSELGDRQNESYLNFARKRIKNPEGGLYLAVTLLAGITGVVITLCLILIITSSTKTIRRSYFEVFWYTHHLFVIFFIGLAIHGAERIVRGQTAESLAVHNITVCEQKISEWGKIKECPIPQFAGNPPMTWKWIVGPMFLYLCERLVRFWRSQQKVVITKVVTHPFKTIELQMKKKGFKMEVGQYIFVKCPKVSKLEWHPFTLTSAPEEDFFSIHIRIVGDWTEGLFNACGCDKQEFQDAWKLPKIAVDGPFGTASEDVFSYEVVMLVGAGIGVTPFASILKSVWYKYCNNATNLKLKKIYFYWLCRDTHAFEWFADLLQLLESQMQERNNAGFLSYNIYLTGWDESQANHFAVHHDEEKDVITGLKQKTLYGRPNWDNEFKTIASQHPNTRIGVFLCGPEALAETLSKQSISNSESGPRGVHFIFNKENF

[19] = target: NADPH oxidase 4 (Homo sapiens) (UniProt Q9NPH5); experiment: compounds shifting NOX4 Amplex Red fluorescence – cell-based, HEK293-NOX4, tetracycline-induced, NOX inhibitor project, primary screen (AID 1160); details: HEK293-NOX4, Amplex Red H2O2 fluorescence, 45 min; higher = more signal, called active from +8 up or from −8 down
Chain of NADPH oxidase 4 (Homo sapiens) (Q9NPH5 whole entry, looked up): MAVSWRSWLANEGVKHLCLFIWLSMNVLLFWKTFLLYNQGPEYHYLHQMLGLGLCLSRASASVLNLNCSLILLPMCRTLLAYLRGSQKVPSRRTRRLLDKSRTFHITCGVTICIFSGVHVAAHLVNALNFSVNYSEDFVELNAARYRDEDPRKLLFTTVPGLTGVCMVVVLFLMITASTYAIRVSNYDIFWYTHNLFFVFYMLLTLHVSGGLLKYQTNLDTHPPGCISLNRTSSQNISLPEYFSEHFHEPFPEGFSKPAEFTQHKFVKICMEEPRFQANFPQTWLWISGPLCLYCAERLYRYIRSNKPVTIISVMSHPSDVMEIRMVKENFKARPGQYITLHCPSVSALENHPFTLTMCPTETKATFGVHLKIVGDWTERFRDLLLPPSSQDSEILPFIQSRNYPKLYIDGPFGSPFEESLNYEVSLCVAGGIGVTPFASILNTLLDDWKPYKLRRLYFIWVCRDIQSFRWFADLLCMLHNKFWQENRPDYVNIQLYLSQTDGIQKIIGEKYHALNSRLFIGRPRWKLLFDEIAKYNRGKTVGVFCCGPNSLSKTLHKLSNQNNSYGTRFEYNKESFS

[20] = target: NADPH oxidase 5 (Homo sapiens) (UniProt Q96PH1); experiment: compounds shifting NOX5 Amplex Red fluorescence – cell-based, HEK293-NOX5, NOX inhibitor project, primary screen (AID 1161); details: HEK293-NOX5, ionomycin, 45 min, higher = more signal
Chain of NADPH oxidase 5 (Homo sapiens) (Q96PH1 whole entry, looked up): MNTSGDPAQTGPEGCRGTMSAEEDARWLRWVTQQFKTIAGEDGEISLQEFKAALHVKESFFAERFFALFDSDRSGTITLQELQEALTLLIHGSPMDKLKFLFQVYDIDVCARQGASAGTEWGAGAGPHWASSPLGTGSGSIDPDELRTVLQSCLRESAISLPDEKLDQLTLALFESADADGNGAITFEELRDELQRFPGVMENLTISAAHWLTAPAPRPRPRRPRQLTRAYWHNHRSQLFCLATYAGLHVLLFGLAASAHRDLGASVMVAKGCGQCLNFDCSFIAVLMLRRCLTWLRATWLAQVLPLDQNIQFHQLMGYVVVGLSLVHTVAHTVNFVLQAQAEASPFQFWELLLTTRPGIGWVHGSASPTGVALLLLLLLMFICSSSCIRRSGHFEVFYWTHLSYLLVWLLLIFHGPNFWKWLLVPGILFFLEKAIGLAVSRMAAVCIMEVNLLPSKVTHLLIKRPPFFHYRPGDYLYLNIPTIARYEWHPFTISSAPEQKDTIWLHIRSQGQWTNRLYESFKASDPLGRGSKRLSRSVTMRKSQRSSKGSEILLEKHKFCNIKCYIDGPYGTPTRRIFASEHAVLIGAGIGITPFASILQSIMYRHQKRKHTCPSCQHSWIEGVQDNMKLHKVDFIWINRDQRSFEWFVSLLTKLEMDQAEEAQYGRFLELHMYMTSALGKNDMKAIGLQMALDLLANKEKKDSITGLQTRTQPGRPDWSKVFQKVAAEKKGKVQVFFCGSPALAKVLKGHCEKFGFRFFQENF

Structure (SMILES) | composite z-score [1] | z-score [2] | z-score [3] | z-score [4] | z-score [5] | composite z-score [6] | composite z-score [7] | composite z-score (Torsin-1A (Homo sapiens) [8]) | composite z-score (Torsin-1A (Homo sapiens) [9]) | composite z-score [10] | z-score [11] | composite z-score [12] | z-score [13] | z-score [14] | z-score [15] | z-score [16] | z-score [17] | z-score [18] | z-score [19] | z-score [20]
COc1cc(C(O)C2C=CC3C(=O)N(C)C(=O)C3N2NC(=O)OC(C)(C)C)cc(OC)c1OC (stereo not given) | 0.653 | 0.778 (inactive) | 0.66 (inactive) | -0.326 (inactive) | 1.25 (inactive) | 0.671 | 0.798 | -0.146 | 0.727 | -0.32 | -1.47 (inactive) | 0.733 | -0.249 (inactive) | 1 (inactive) | -0.226 (inactive) | 1.12 (inactive) | -1.27 | -0.231 (inactive) | -0.726 (inactive) | -1.48
COC(=O)[C@@]1(Cc2ccccc2N=[N+]=[N-])N=C(c2ccc(OCCCO)cc2)O[C@H]1c1ccccc1 | 0.748 | -5.42 (inactive) | 0.313 (inactive) | 1.29 (inactive) | -0.688 (inactive) | 0.248 | -0.0403 | -0.89 | 0.305 | 0.175 | -0.734 (inactive) | 0.406 | 22.9 (active) | 8.4 (active) | 0.0321 (inactive) | 2.28 (inactive) | 0.0781 | -2.34 (inactive) | 0.355 (inactive) | -1.76
O=C(O)[C@]1(CCS(=O)(=O)c2ccccc2)N=C(c2ccc(OCCCO)cc2)O[C@@H]1c1ccccc1 | 0.235 | 0.495 (inactive) | 0.869 (inactive) | 0.19 (inactive) | -0.534 (inactive) | -0.0087 | 0.297 | -0.0493 | -0.301 | -0.439 | 0.139 (inactive) | 0.528 | 11.3 (active) | 1.11 (inactive) | 0.327 (inactive) | -0.169 (inactive) | -0.515 | -0.298 (inactive) | 0.578 (inactive) | 1.1
COc1ccc([Si](C)(C)[C@@H]2[C@@H](CC(=O)N(CCO)Cc3ccccc3)O[C@]3(C(=O)N(Cc4ccc(N5CCOC5=O)cc4)c4ccccc43)[C@H]2C)cc1 | 0.0838 | -5.01 (inactive) | 0.0675 (inactive) | 7.59 (inactive) | 0.331 (inactive) | 0.601 | 0.027 | 0.436 | 0.0783 | 1.95 | -1.02 (inactive) | -0.0891 | 8.87 (active) | 1.62 (inactive) | -0.248 (inactive) | 0.821 (inactive) | -0.16 | 0.566 (inactive) | 1.18 (inactive) | 3.4
COc1cccc(C)c1NC(=O)O[C@H]1[C@H](OC(=O)Nc2ccccc2)[C@H](OC(=O)Nc2ccccc2)[C@@H](OC)O[C@@H]1CO | 0.0166 | -5.44 (inactive) | 0.365 (inactive) | 0.904 (inactive) | -1.49 (inactive) | 1.69 | 0.0301 | 0.513 | 1.05 | 0.349 | -1.05 (inactive) | 0.211 | 7.38 (inactive) | 1.34 (inactive) | -0.446 (inactive) | 0.89 (inactive) | -0.26 | 0.0936 (inactive) | -0.91 (inactive) | -0.89
[N-]=[N+]=NCc1ccccc1C[C@]1(C(=O)NCCN2CCOCC2)N=C(c2ccc(OCCCO)cc2)O[C@H]1c1ccccc1 | 0.461 | -4.59 (inactive) | -1.63 (inactive) | 1.11 (inactive) | -0.838 (inactive) | -0.0127 | 0.364 | 1.39 | 0.531 | 1.1 | 0.158 (inactive) | 0.428 | 12.7 (active) | 1.83 (inactive) | 1.14 (inactive) | 1.11 (inactive) | 0.378 | -1.77 (inactive) | -0.0953 (inactive) | -1.19
CN1C(=O)C2C=CC(C(O)C3CCCCC3)N(N(c3ccccc3)c3ccccc3)C2C1=O (stereo not given) | 0.0957 | 0.673 (inactive) | 0.0683 (inactive) | -0.333 (inactive) | 0.355 (inactive) | -0.0316 | 0.596 | -0.08 | 0.0415 | -0.298 | -1.11 (inactive) | 0.344 | 0.801 (inactive) | 1.09 (inactive) | 0.332 (inactive) | 0.926 (inactive) | -1.47 | -0.557 (inactive) | -0.635 (inactive) | -0.0135
COC(=O)[C@@]1(Cc2ccc(OC)cc2)[C@H]2c3cc(C(=O)N4CCCC4)n(Cc4ccc(C)o4)c3C[C@H]2CN1C(=O)c1ccccc1 | 0.989 | -5.19 (inactive) | -0.101 (inactive) | -0.758 (inactive) | -2.15 (inactive) | 0.458 | 0.505 | -1.39 | 0.285 | -0.754 | -1.5 (inactive) | 1.34 | 1.63 (inactive) | -0.605 (inactive) | 1.07 (inactive) | 0.0276 (inactive) | -1.8 | -4.49 (inactive) | -2.62 (inactive) | -0.354
